Measured values: PubChem BioAssay AID1347076 (National Center for Advancing Translational Sciences (NCATS), 2019)
Hit rate of the full screen: of about 400,000 compounds, about 13,000 (3.2%) were called active. About 18% were inconclusive and are not listed. For the sample, actives were picked, then their nearest neighbours and some compounds at random. Unmarked numbers belong to inactive results. The call rests on the fitted dose curve; in most records, active means well fitted cell-killing curve with a large enough effect; inconclusive means small, poorly fitted or top-dose-only effect, or effect the other way; inactive means flat fitted curve, though single readings scatter.

assay: qHTS assay for MDR1-selective chemotherapeutics: Primary screen using the drug-selected MDR subline cells KB-V1; details: KB-V1 MDR cells viability, CellTiter-Glo, 72 h; series mostly up to 46.1 µM; activity change, negative = cytotoxicity: at the top concentration; further: nearly all actives have a fitted effect of over 60% in size
Procedure, shortened: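 Cytotoxicity toward P-gp-expressing KB-V1 cells was determined as loss of CellTiter-Glo luminescence after 72 h at 37 degrees C. Compounds were tested in quantitative HTS format across a concentration range, with curves fitted to normalized data.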
On the % scale 0 is the no-effect control and ±100 the full control effect; potency means the concentration at half of the fitted maximal effect.

SMILES	activity change, negative = cytotoxicity [%]	Potency
CC(=O)NCCC(=O)Nc1nc(-c2ccc3c(c2)OCCO3)cs1	13	–
Cn1ncc([N+](=O)[O-])c1C(=O)Nc1cc(Cl)ccc1Cl	-28.7	–
O=C(OCc1cn([C@H]2C[C@H](c3ccccc3)N(C(=O)c3cccs3)C[C@@H]2O)nn1)c1ccccc1	13.1	–
CCOC(=O)c1c(NC(=O)CSc2nnc(CN3CCOCC3)n2C)sc2c1CCCC2	–	5.8 µM (active)
C=CCOc1cccc(C2NC(=O)c3ccccc3O2)c1 (stereo unspecified)	-7.2	–
CSc1ccc(S(=O)(=O)NC2CCCCC2)cc1	-15.7	–
Cn1nnc2c(N3CCN(c4ccccc4)CC3)ncnc21	-12.8	–
CCNC(=O)C1(C)CCCN(C(=O)c2ccc3ccccc3n2)C1 (stereo unspecified)	5.07	–
CCCNC(=O)C[C@@H]1CC[C@@H]2[C@H](COC[C@H](O)CN2C(=O)c2cc(Cl)cc(Cl)c2)O1	-2.38	–
COc1ccc(OC)c(NC(=O)CN(C)CCOc2ccc(Br)cc2)c1	-8.21	–
O=[N+]([O-])c1ccc2[nH]c3c(c2c1)CCCC3O (stereo unspecified)	–	20.6 µM (active)
CCN1CC(CN(C)Cc2nc(-c3ccc(Cl)cc3)no2)CC1=O (stereo unspecified)	–	16.4 µM (active)
CNc1nccc(-c2ccc(Cl)cc2)c1C#N	–	8.2 µM (active)
O=c1[nH]nc(CSCc2ccccc2Cl)[nH]1	3.22	–
CC1=C(C(=O)Nc2ccccc2)C(c2cccs2)C(C#N)=C(SCC#N)N1 (stereo unspecified)	-9.02	–
CCCC(=O)Nc1ccc(Cl)c(NC(=O)c2ccc(Br)o2)c1	–	20.6 µM (active)
COc1ccc(C2CC(c3cccc(OC)c3)=NN2c2ccc(S(N)(=O)=O)cc2)cc1 (stereo unspecified)	10.7	–
COc1cccc(C(O)c2ncc(-c3ccc4ccccc4c3)[nH]2)c1 (stereo unspecified)	-14.9	–
O=C(Nc1ccc(-c2nc3ccccc3[nH]2)cc1)c1ccncc1	21.2	–
CCC(O)CNc1nc(-n2nc(C)cc2C)nc2sc3c(c12)CC(C)(C)OC3 (stereo unspecified)	–	2.59 µM (active)
Cc1cc(F)ccc1NS(=O)(=O)c1ccc(-n2cccn2)cc1	-19.7	–
COc1ccc(C(=O)C(C)OC(=O)c2cccc(S(=O)(=O)Nc3c(C)n(C)n(-c4ccccc4)c3=O)c2)cc1 (stereo unspecified)	0	–
CC1CCCCN1CC(=O)N1CCCc2c1c(=O)oc1ccc(OCc3ccccc3)cc21 (stereo unspecified)	-18	–
Cc1nc(Cl)cc(N/N=C/c2ccccc2)n1	-7.94	–
O=C(Nc1ccc(F)cc1)Nc1nnc([C@H]2C[C@H](O)[C@@H](CO)O2)s1	3.14	–
CCOC(=O)C1(C)CCCN(C(=O)c2cccc(Cl)c2)C1 (stereo unspecified)	-11.5	–

SMILES	activity change, negative = cytotoxicity [%]	Potency
CCOC(=O)[C@]12CCCC=C1N(CCC1=CCCCC1)C(=O)[C@H](CC(=O)N1CCOCC1)C2	-33	–
CC(C)(C(=O)N1CCC1(C)C(=O)NS(=O)(=O)c1ccc(Br)cc1)c1ccccc1 (stereo unspecified)	5.43	–
O=C(NCCc1cccc(F)c1)C1CC(O)CN1C(=O)Nc1ccccc1 (stereo unspecified)	23.9	–
O=S(=O)(c1cccc(C(F)(F)F)c1)N1CCN(c2nc(-c3cccs3)nc3ccccc23)CC1	-1.66	–
Nc1cc(C(=O)N2CCN(c3ccccc3Cl)CC2)ccc1N1CC2CC(C1)c1cccc(=O)n1C2 (stereo unspecified)	-1.97	–
Cc1ccc(C(=O)N[C@H](C(=O)N2CCN(c3ncccn3)CC2)C(C)C)cc1	-6.89	–
COc1ccc(C)cc1N(CC(=O)N1CCC(C)CC1)S(=O)(=O)c1ccc(C)cc1	-20	–
O=C(NCCc1csc(-c2ccccc2)n1)c1ccccc1F	–	20.6 µM (active)
CCc1cc2c(NC3CCCC3)ncnc2s1	2.62	–
CCCN(CCC)CCNC(=O)c1cc2c(C)nc3ccccc3c2o1	–	14.1 µM (active)
O=C(NCc1ccncc1)NC12CC3CC(CC(C3)C1)C2	0	–
Cc1ccc(CC2(C)C(=O)Nc3ccc(OC(F)(F)F)cc32)cc1 (stereo unspecified)	2.43	–
CCN(c1ccccc1)S(=O)(=O)c1ccc(NC(=O)C(C)(C)C)cc1	–	11.6 µM (active)
O=C(CCn1c(SCC(=O)c2ccccc2)nc2ccccc2c1=O)NCc1ccc(F)cc1	–	7.31 µM (active)
Cc1ccc(-c2noc(CSc3nnnn3-c3ccccc3)n2)cc1	2.44	–
COC(=O)c1ccc2nc(-c3cccc(Br)c3)c(Cc3ccc(OC)cc3C)n2c1	-3.51	–
Cc1cccc(-c2cnc(C(O)c3cc(C)cc(C)c3)[nH]2)c1 (stereo unspecified)	-1.95	–
COc1cc(CNC(=O)c2cc3n(n2)CCCN(Cc2cccc(F)c2)C3=O)cc(OC)c1OC	1.03	–
C[C@H](NC(=O)CC[C@H]1O[C@@H](n2ccc(=O)[nH]c2=O)[C@H](O)[C@@H]1O)c1cccc2ccccc12	14.5	–
CCOc1cc(N2CCOCC2)c(OCC)cc1NC(=O)COc1cccc2cccnc12	–	5.17 µM (active)
Nc1ncnc2c1ncn2[C@@H]1O[C@H](C(=O)N2CCCN(Cc3ccccc3F)CC2)[C@@H](O)[C@H]1O	0.685	–
O=C(c1ccc(S(=O)(=O)c2ccccc2)cc1)N1CCCCCC1	1.57	–
CC1(C)CN(Cc2cccnc2)C(=O)[C@H]1CC(=O)Nc1ccc(Br)cc1	-10.6	–
COCCNC(=O)c1ccc2c(c1)N=C(C)c1cc(C)ccc1S2	–	0.92 µM (active)
O=C(OCc1cn([C@@H]2C[C@H](c3ccc(Cl)cc3)N(Cc3cccs3)C[C@H]2O)nn1)c1ccccc1	-16.6	–
Oc1ccccc1N1CCN(c2ncnc3sc(-c4ccccc4)cc23)CC1	2.18	–

SMILES	activity change, negative = cytotoxicity [%]	Potency
O=C(Nc1ccc2c(c1)OCCO2)C(C1CC1)N1CCC(Cc2ccccc2)CC1 (stereo unspecified)	6.42	–
CN(C)c1ccc(NC(=O)CSc2nc(-c3ccco3)cc(C(F)(F)F)n2)cc1	-4.3	–
COc1ccc(NC(=O)c2ccco2)cc1NC(=O)COc1ccc(C)c(C)c1	-4.24	–
CC1CCN(c2ccc3c(c2)S(=O)(=O)c2cc(C(=O)O)ccc2C3=O)CC1	-17.6	–
CC(C)Oc1ccc(CCC(=O)NNC(=S)NCc2ccccc2)cc1	0	–
COCCNc1nc(N)c([N+](=O)[O-])c(N2CCCCCC2)n1	-0.779	–
O=C(c1ccc(Cn2cc([N+](=O)[O-])cn2)o1)N1CCCC1	-1.32	–
O=C(COc1ccc2c(C(F)(F)F)cc(=O)oc2c1)Nc1ccc2c(c1)OCCO2	0	–
CC1(C)OC(=O)C2=C(C[C@@H](C3CC3)O[C@H]2CCc2cccc(Cl)c2)O1	-17	–
Cc1ccc(S(=O)(=O)N2CC3C(=O)C[C@@H](c4ccccc4Cl)N(S(=O)(=O)c4ccc(C)cc4)C3CC2c2ccccc2)cc1 (stereo partly specified)	-27.9	–
O=C(CSc1ncn[nH]1)Nc1nc2c(F)c(F)c(F)cc2s1	13.1	–
Cc1cccc(OCCSc2nc3ccccc3n2CC(=O)N2CCCCC2)c1C	5.3	–
CCC1NC(=O)c2cccnc2-n2c1nc1ccc(C)cc1c2=O (stereo unspecified)	-15.4	–
O=c1c2ccccc2n(Cc2cccc(Cl)c2)c(=O)n1Cc1ccccc1	0	–
O=C(COc1ccccc1F)NC1CC1	-1.57	–
COc1ccc(Br)cc1CN1CCN(C(=O)c2cccc(OC)c2OC)CC1	-7.38	–
COc1cc(NC(=O)C2CC(c3ccccc3O)=NO2)c(OC)cc1Cl (stereo unspecified)	0.517	–
Cc1cc(C)cc(NC(=O)CCS(=O)(=O)c2cc3c4c(c2)CCN4C(=O)CC3)c1	0	–
O=C(NCc1ccccc1)C1c2ccccc2OCC(=O)N1CCCN1CCOCC1 (stereo unspecified)	0	–
COc1ccc(CCCc2nnc(SCc3nc4ccccc4c(=O)[nH]3)n2C)cc1	-19.7	–
Clc1ccc2nc(-c3ccccc3)nc(C(Cl)Cl)c2c1	–	3.66 µM (active)
CCOc1ccc(S(=O)(=O)N2CCN(C(=S)NCC3CCCO3)CC2)cc1 (stereo unspecified)	-3.32	–
CN1C[C@@H](CO)O[C@@H](n2cnc3c(N4CCN(CCO)CC4)ncnc32)C1	7.63	–
N#CC1=C(SCc2ccc(C#N)cc2)N=C(N)C(c2nc(-c3ccccc3)cs2)C12CCCCC2 (stereo unspecified)	-3.05	–
COc1cccc(/C=C/C(=O)Nc2ccc3c(c2)OCCO3)c1	-8.07	–
O=C(c1cccc(S(=O)(=O)Nc2ccccc2Cl)c1)N1CCN(C(=O)c2ccco2)CC1	0	–

SMILES	activity change, negative = cytotoxicity [%]	Potency
COc1ccc(OC)c(C(=O)c2coc3ccc(O)c(CN4CCOCC4)c23)c1	–	7.31 µM (active)
CCc1nc2ccc(C(=O)N3CCN(S(=O)(=O)CC)CC3)cn2c1N(C=O)CCC(C)C	-1.32	–
Cc1ccc(CC(=O)Nc2ccc(S(=O)(=O)N3CCOCC3)cc2)cc1C	-19.5	–
O=C(Nc1ccccc1)c1ccccc1Br	4.37	–
Cc1cc(C)n(-c2nc(C(F)(F)F)nc3ccccc23)n1	18.4	–
Cc1cccc(COc2ccccc2/C=N/Nc2ccc([N+](=O)[O-])cc2)c1	–	16.4 µM (active)
Cc1ccc(-c2ccc(CN3C(C(C)C)C(=O)N(Cc4cn(CCC5OCCCO5)nn4)CCS3(=O)=O)cc2)cc1 (stereo unspecified)	-14.7	–
CCOc1ccc(-c2nonc2NC(=O)c2oc3ccc(C)cc3c2C)cc1OCC	4.56	–
CN(C)C(=O)c1cccc(-c2cnc3c(NC=O)cc(-c4ccc(C(=O)N5CCOCC5)cc4)cn23)c1	1.7	–
CC(=O)Nc1cccc(-c2csc(Nc3cccc(C)n3)n2)c1	–	20.6 µM (active)
COC(=O)c1c(C)[nH]c(C(=O)NCCc2ccc(S(N)(=O)=O)cc2)c1C	4.06	–
Cc1cc2nc(-c3ccc(NC(=O)c4cc5ccccc5o4)cc3)oc2cc1C	19	–
O=C(NC(c1ccco1)c1cc(Cl)c2cccnc2c1O)c1ccccc1 (stereo unspecified)	-9.61	–
CCn1c(SCC(=O)Nc2ccccc2F)nc2c(c1=O)SC(C)C2 (stereo unspecified)	-3.18	–
CC1(C(=O)NS(=O)(=O)c2ccccc2)CCN1C(=O)C/C=C/c1ccccc1 (stereo unspecified)	1.3	–
CCCNC(=O)C(CC)n1nc(CC)n2c(cc3oc(C)cc32)c1=O (stereo unspecified)	-12	–
COc1ccc(CCN(C(=O)COc2ccccc2)c2nc(-c3ccccc3)cs2)cc1OC	–	5.8 µM (active)
COc1ccc(CCNC(=S)N2CCN(S(=O)(=O)c3ccc(Cl)cc3)CC2)cc1	4.6	–
CCc1oc(-c2ccc(OC)cc2)c(C(=O)OCCCCCO)c1C(C)OCCO (stereo unspecified)	2.82	–
COc1ccc(CNC(=O)Cc2ccc(-c3ccccc3)cc2)cc1OC	–	7.31 µM (active)
Cc1ccc(C(=O)NC2CCN(C(=O)Nc3ccc(F)cc3)CC2)cc1	0	–
Nc1ncnc2c1ncn2[C@@H]1O[C@H](C(=O)NCC(F)(F)F)[C@@H](O)[C@H]1O	13.3	–
Nc1cc(=O)n(Cc2ccccc2)c(=O)n1Cc1ccccc1	–	18.4 µM (active)
